The values that follow come from PubChem BioAssay AID624058 (Broad Institute, 2012).

SMILES strings stand for the structures. Inconclusive results are not listed. The source made the active and inactive calls. No rule for the calls is given here.

The assay can be described thus: EDDHA-treated Pseudomonas aeruginosa growth inhibition – OD600, ATCC 15692, cherry-pick, set 2, dose response (AID 624058). The note with it: P. aeruginosa ATCC 15692 with EDDHA, OD600, 24-30 h; series mostly up to 50 µM.
`O=[N+]([O-])c1ccc(N2CCCC2)nc1`: the result was inactive.

`N#C/C(=C/c1ccco1)c1nc2ccccc2s1`: the result was inactive.

With `CCCNS(=O)(=O)c1ccc(OC)c(Cl)c1Cl`, the call was inactive.

In the case of `N#Cc1cc(-c2ccccc2)cnc1Cl`, the molecule was called inactive.

Regarding `O=C1C2C(C(=O)N1Cc1ccco1)C1C=CC2C12CC2` (centres undefined), the call was inactive.

Take `Cn1cccc1C(C#N)c1cccc(F)c1C#N` (centres undefined): the outcome was inactive.

In the case of `Cc1ccc(S(=O)c2ccc(C)cc2)cc1`, the result was inactive.

With `CCOC(=O)c1ccc(-c2ccc(CO)o2)cc1`, the result was inactive.

Turning to `O=[N+]([O-])c1ccc(N2CCCCC2)nc1`, the result was inactive.

Consider `CCOC(=O)N1CCN(c2ccc(Cl)cc2)CC1`, for which the outcome was inactive.

`COc1ccccc1C(C#N)c1cccc(Cl)n1` (centres undefined): the call was inactive.

For `O=CN(c1ccccc1)c1ccc2ccccc2c1`, the result was inactive.

Turning to `CCOC(=O)/C=C(\C)Sc1cc(=O)oc2ccccc12`, the molecule was called inactive.

Consider `CCOc1ccc(-n2cccc2C=O)cc1`, for which the outcome was inactive.
